Reference: the supplement of paper PMC8728848
This is one part of a sample in which the strongest signals are shown more often than they occur.

Assays:
Assay in all cases: glycan array binding signal (z-score within array); higher = stronger binding
Conditions in all cases: glycan notation: IUPAC condensed, linker removed
[1] = biological target: GlcNAc(b1-2)[GlcNAc(b1-6)]Man(a1-6)[GlcNAc(b1-4)][GlcNAc(b1-2)Man(a1-3)]Man(b1-4)GlcNAc(b1-4)GlcNAc
Summary of the method: (§1)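 Arrays were curated from the Consortium for Functional Glycomics database, 3228 in total, and kept only where the protein sequence was available. Binding is expressed as a within-array Z-score. This score was averaged across arrays of the same protein sequence at different concentrations or buffers and across linkers, and negative values can be read as non-binding.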

[2] = biological target: GlcNAc(b1-3)Gal(b1-4)GlcNAc(b1-3)Gal(b1-4)GlcNAc(b1-2)Man(a1-3)[GlcNAc(b1-3)Gal(b1-4)GlcNAc(b1-3)Gal(b1-4)GlcNAc(b1-2)Man(a1-6)]Man(b1-4)GlcNAc(b1-4)GlcNAc
Summary of the method: as §1

[3] = biological target: GlcNAc(b1-3)Gal(b1-4)GlcNAc(b1-3)Gal(b1-4)GlcNAc(b1-3)Gal(b1-4)GlcNAc(b1-2)Man(a1-3)[GlcNAc(b1-3)Gal(b1-4)GlcNAc(b1-3)Gal(b1-4)GlcNAc(b1-3)Gal(b1-4)GlcNAc(b1-2)Man(a1-6)]Man(b1-4)GlcNAc(b1-4)[Fuc(a1-6)]GlcNAc
Summary of the method: as §1

[4] = biological target: GlcNAc(b1-3)Gal(b1-4)GlcNAc(b1-3)Gal(b1-4)GlcNAc(b1-3)Gal(b1-4)GlcNAc(b1-2)[GlcNAc(b1-3)Gal(b1-4)GlcNAc(b1-3)Gal(b1-4)GlcNAc(b1-3)Gal(b1-4)GlcNAc(b1-6)]Man(a1-6)[GlcNAc(b1-3)Gal(b1-4)GlcNAc(b1-3)Gal(b1-4)GlcNAc(b1-3)Gal(b1-4)GlcNAc(b1-2)Man(a1-3)]Man(b1-4)GlcNAc(b1-4)[Fuc(a1-6)]GlcNAc
Summary of the method: as §1

[5] = biological target: Man(a1-2)Man(a1-2)Man(a1-3)Man
Summary of the method: as §1

MurNAc(b1-4)GlcNAc = biological target: MurNAc(b1-4)GlcNAc
Summary of the method: as §1

[6] = biological target: Neu5Ac(a2-3)Gal(b1-3)GlcNAc(b1-2)Man
Summary of the method: as §1

[7] = biological target: Neu5Ac(a2-3)Gal(b1-4)GlcNAc(b1-2)Man(a1-3)[GlcNAc(b1-4)][Neu5Ac(a2-3)Gal(b1-4)GlcNAc(b1-2)Man(a1-6)]Man(b1-4)GlcNAc(b1-4)GlcNAc
Summary of the method: as §1

[8] = biological target: Neu5Ac(a2-3)Gal(b1-4)GlcNAc(b1-6)[Neu5Ac(a2-3)Gal(b1-3)]GalNAc
Summary of the method: as §1

[9] = biological target: Neu5Ac(a2-3)Gal(b1-4)[Fuc(a1-3)]GlcNAc(b1-2)Man
Summary of the method: as §1

[10] = biological target: Neu5Ac(a2-3)Gal(b1-4)[Fuc(a1-3)]GlcNAc(b1-3)GalNAc
Summary of the method: as §1

[11] = biological target: Neu5Ac(a2-3)Gal(b1-4)[Fuc(a1-3)]GlcNAc(b1-6)[Neu5Ac(a2-3)Gal(b1-3)]GalNAc
Summary of the method: as §1

[12] = biological target: Neu5Ac(a2-3)GalNAc(b1-4)GlcNAc
Summary of the method: as §1

Neu5Ac(a2-6)Gal = biological target: Neu5Ac(a2-6)Gal
Summary of the method: as §1

[13] = biological target: Neu5Ac(a2-6)Gal(b1-4)GlcNAc(b1-2)Man(a1-3)[GlcNAc(b1-2)Man(a1-6)]Man(b1-4)GlcNAc(b1-4)GlcNAc
Summary of the method: as §1

[14] = biological target: Neu5Ac(a2-6)Gal(b1-4)GlcNAc(b1-2)Man(a1-6)[GlcNAc(b1-2)Man(a1-3)]Man(b1-4)GlcNAc(b1-4)GlcNAc
Summary of the method: as §1

[15] = biological target: Neu5Ac(a2-6)Gal(b1-4)GlcNAc(b1-2)Man(a1-6)[Man(a1-3)]Man(b1-4)GlcNAc(b1-4)GlcNAc
Summary of the method: as §1

[16] = biological target: Neu5Ac(a2-6)Gal(b1-4)GlcNAc(b1-3)Gal(b1-4)GlcNAc(b1-3)Gal(b1-4)GlcNAc(b1-2)Man(a1-3)[Neu5Ac(a2-6)Gal(b1-4)GlcNAc(b1-3)Gal(b1-4)GlcNAc(b1-3)Gal(b1-4)GlcNAc(b1-2)Man(a1-6)]GalNAc
Summary of the method: as §1

[17] = biological target: Neu5Ac(a2-6)Gal(b1-4)GlcNAc(b1-3)Gal(b1-4)[Fuc(a1-3)]GlcNAc(b1-3)Gal(b1-4)[Fuc(a1-3)]GlcNAc
Summary of the method: as §1

[18] = biological target: Neu5Ac(a2-6)Gal(b1-4)GlcNAc6S
Summary of the method: as §1

Neu5Gc(a2-3)Gal(b1-4)Glc = biological target: Neu5Gc(a2-3)Gal(b1-4)Glc
Summary of the method: as §1

[19] = biological target: Neu5Gc(a2-3)Gal(b1-4)GlcNAc(b1-3)Gal(b1-4)GlcNAc(b1-2)Man(a1-3)[Neu5Gc(a2-3)Gal(b1-4)GlcNAc(b1-3)Gal(b1-4)GlcNAc(b1-2)Man(a1-6)]Man(b1-4)GlcNAc(b1-4)GlcNAc
Summary of the method: as §1

[20] = biological target: Neu5Gc(a2-8)Neu5Ac(a2-3)Gal(b1-4)GlcNAc
Summary of the method: as §1

B1: EPL1 (Trichoderma atroviride), A0PCX2 (protein)
chain: MQLSNLFKLALFTAAVSADTVSYDTGYDDASRSLTVVSCSDGTNGLITRYHWQTQGQIPRFPYIGGAQAVAGWNSPNCGTCWKLTYSGKTIYVLAIDHTAAGFNIGLDAMNALTNGNAVALGRVSATASQVAVSNCGL
glycan array binding signal (z-score) [1]: -0.514 | glycan array binding signal (z-score) [2]: 0.862 | glycan array binding signal (z-score) [3]: 0.866 | glycan array binding signal (z-score) [4]: 0.127 | glycan array binding signal (z-score) [5]: -0.108 | glycan array binding signal (z-score) (MurNAc(b1-4)GlcNAc): -0.51 | glycan array binding signal (z-score) [6]: -0.068 | glycan array binding signal (z-score) [7]: -0.469 | glycan array binding signal (z-score) [8]: -0.379 | glycan array binding signal (z-score) [9]: -0.347 | glycan array binding signal (z-score) [10]: 1.06 | glycan array binding signal (z-score) [11]: 0.767 | glycan array binding signal (z-score) [12]: -0.428 | glycan array binding signal (z-score) (Neu5Ac(a2-6)Gal): -0.387 | glycan array binding signal (z-score) [13]: -0.298 | glycan array binding signal (z-score) [14]: -0.056 | glycan array binding signal (z-score) [15]: -0.436 | glycan array binding signal (z-score) [16]: 0.008 | glycan array binding signal (z-score) [17]: -0.291 | glycan array binding signal (z-score) [18]: 0.855 | glycan array binding signal (z-score) (Neu5Gc(a2-3)Gal(b1-4)Glc): -0.246 | glycan array binding signal (z-score) [19]: 0.362 | glycan array binding signal (z-score) [20]: -0.344
